# Assay results taken from PubChem BioAssay AID1508601 (ICCB-Longwood Screening Facility, Harvard Medical School, 2020).
# Hit rate of the full screen: of about 5,700 compounds, about 85 (1%) were called active. This is one part of a sample in which actives are shown more often than they occur. Cut-off read from the data, not from the text of the source: active = p53-positive nuclei above about 36% (passing the limit was not always enough); inactive = the rest.
# Assays:
# [1] = nuclear p53 accumulation, HPV+ cells – imaging, p53-positive nuclei imaging, 24 h, 48 h (AID 1508601); conditions: 24/48 h
# [2] = target: Cellular tumor antigen p53 (Homo sapiens) (UniProt P04637); assay: as above; conditions: 24/48 h, stronger effect = higher value
# Chain of Cellular tumor antigen p53 (Homo sapiens) (P04637 whole entry, looked up): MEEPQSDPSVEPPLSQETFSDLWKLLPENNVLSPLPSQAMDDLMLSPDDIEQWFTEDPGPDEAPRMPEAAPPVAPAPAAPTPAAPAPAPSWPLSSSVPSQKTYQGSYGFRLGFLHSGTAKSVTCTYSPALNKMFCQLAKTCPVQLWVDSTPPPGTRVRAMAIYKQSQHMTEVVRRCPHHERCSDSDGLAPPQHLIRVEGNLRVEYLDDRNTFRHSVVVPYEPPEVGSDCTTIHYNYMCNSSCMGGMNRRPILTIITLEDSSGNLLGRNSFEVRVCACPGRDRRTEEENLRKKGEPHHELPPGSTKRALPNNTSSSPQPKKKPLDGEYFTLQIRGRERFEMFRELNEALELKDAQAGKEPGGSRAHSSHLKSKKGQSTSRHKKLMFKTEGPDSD
# [3] = measured here: cell number at 24 h, Library stock concentration: 80 uM
# [4] = measured here: cell number at 24 h, Library stock concentration: 400 uM
# [5] = measured here: cell number at 24 h, Library stock concentration: 2 mM
# [6] = measured here: cell number at 24 h, Library stock concentration: 3.33 mM
# [7] = measured here: cell number at 24 h, Library stock concentration: 10 mM
# [8] = measured here: cell number at 48 h, Library stock concentration: 80 uM
# [9] = measured here: cell number at 48 h, Library stock concentration: 400 uM
# [10] = measured here: cell number at 48 h, Library stock concentration: 2 mM
# [11] = measured here: cell number at 48 h, Library stock concentration: 3.33 mM
# [12] = measured here: cell number at 48 h, Library stock concentration: 10 mM
# [13] = Library stock concentration: 80 uM
# [14] = Library stock concentration: 400 uM
# [15] = Library stock concentration: 2 mM
# [16] = Library stock concentration: 3.33 mM
# [17] = Library stock concentration: 10 mM
# [18] = measured here: p53 positive nuclei at 24 h, Library stock concentration: 80 uM
# [19] = measured here: p53 positive nuclei at 24 h, Library stock concentration: 400 uM
# [20] = measured here: p53 positive nuclei at 24 h, Library stock concentration: 2 mM
# [21] = measured here: p53 positive nuclei at 24 h, Library stock concentration: 3.33 mM
# [22] = measured here: p53 positive nuclei at 24 h, Library stock concentration: 10 mM
# [23] = measured here: cell number at 24 h, concentration not given here
# [24] = measured here: cell number at 48 h, concentration not given here
# [25] = measured here: p53 positive nuclei at 24 h, concentration not given here
# [26] = measured here: cell number at 24 h, Library stock concentration: 46 uM
# [27] = measured here: cell number at 24 h, Library stock concentration: 278 uM
# [28] = measured here: cell number at 24 h, Library stock concentration: 1.67 mM
# [29] = measured here: cell number at 48 h, Library stock concentration: 46 uM
# [30] = measured here: cell number at 48 h, Library stock concentration: 278 uM
# [31] = measured here: cell number at 48 h, Library stock concentration: 1.67 mM
# [32] = Library stock concentration: 46 uM
# [33] = Library stock concentration: 278 uM
# [34] = Library stock concentration: 1.67 mM
# [35] = measured here: p53 positive nuclei at 24 h, Library stock concentration: 46 uM
# [36] = measured here: p53 positive nuclei at 24 h, Library stock concentration: 278 uM
# [37] = measured here: p53 positive nuclei at 24 h, Library stock concentration: 1.67 mM
compound,measurement,setting,value
CN1CC[C@H](c2c(O)cc(O)c3c(=O)cc(-c4ccccc4Cl)oc23)C(O)C1 (some centres undefined),"nuclei count, normalised",[1]; [3],104%
same,"nuclei count, normalised",[1]; [4],38.3%
same,"nuclei count, normalised",[1]; [5],28.8%
same,"nuclei count, normalised",[1]; [6],19.7%
same,"nuclei count, normalised",[1]; [7],27.3%
same,"nuclei count, normalised",[1]; [8],113%
same,"nuclei count, normalised",[1]; [9],25.6%
same,"nuclei count, normalised",[1]; [10],21.8%
same,"nuclei count, normalised",[1]; [11],16%
same,"nuclei count, normalised",[1]; [12],20.2%
same,"p53-positive nuclei, normalised",[2]; [13],0.113% (inactive)
same,"p53-positive nuclei, normalised",[2]; [14],48.4% (inactive)
same,"p53-positive nuclei, normalised",[2]; [15],4.92% (inactive)
same,"p53-positive nuclei, normalised",[2]; [16],8.28% (inactive)
same,"p53-positive nuclei, normalised",[2]; [17],4.03% (inactive)
same,"p53-positive nuclei, normalised",[2]; [18],-0.107%
same,"p53-positive nuclei, normalised",[2]; [19],2.03%
same,"p53-positive nuclei, normalised",[2]; [20],0.196%
same,"p53-positive nuclei, normalised",[2]; [21],0.472%
same,"p53-positive nuclei, normalised",[2]; [22],0.419%
CN1CCC(c2c(O)cc(O)c3c(=O)cc(-c4ccccc4Cl)oc23)C(O)C1 (centres undefined),"nuclei count, normalised",[1]; [3],79.6%
same,"nuclei count, normalised",[1]; [4],49.2%
same,"nuclei count, normalised",[1]; [5],29.8%
same,"nuclei count, normalised",[1]; [7],27.6%
same,"nuclei count, normalised",[1]; [8],57.1%
same,"nuclei count, normalised",[1]; [9],29.5%
same,"nuclei count, normalised",[1]; [10],16%
same,"nuclei count, normalised",[1]; [12],17.8%
same,"p53-positive nuclei, normalised",[2]; [13],5.98% (inactive)
same,"p53-positive nuclei, normalised",[2]; [14],41.3% (inactive)
same,"p53-positive nuclei, normalised",[2]; [15],13.9% (inactive)
same,"p53-positive nuclei, normalised",[2]; [17],7.27% (inactive)
same,"p53-positive nuclei, normalised",[2]; [18],1.3%
same,"p53-positive nuclei, normalised",[2]; [19],7.22%
same,"p53-positive nuclei, normalised",[2]; [20],0.675%
same,"p53-positive nuclei, normalised",[2]; [22],0.446%
CN1CCC(c2c(O)cc(O)c3c(=O)cc(-c4ccccc4Cl)oc23)C1CO (centres undefined),"nuclei count, normalised",[1]; [3],103%
same,"nuclei count, normalised",[1]; [4],85.7%
same,"nuclei count, normalised",[1]; [5],35.8%
same,"nuclei count, normalised",[1]; [6],33.3%
same,"nuclei count, normalised",[1]; [7],24.1%
same,"nuclei count, normalised",[1]; [8],106%
same,"nuclei count, normalised",[1]; [9],84.1%
same,"nuclei count, normalised",[1]; [10],23.2%
same,"nuclei count, normalised",[1]; [11],26.2%
same,"nuclei count, normalised",[1]; [12],17.3%
same,"p53-positive nuclei, normalised",[2]; [13],0.295% (inactive)
same,"p53-positive nuclei, normalised",[2]; [14],16% (inactive)
same,"p53-positive nuclei, normalised",[2]; [15],66% (active)
same,"p53-positive nuclei, normalised",[2]; [16],49.6% (inactive)
same,"p53-positive nuclei, normalised",[2]; [17],30.8% (inactive)
same,"p53-positive nuclei, normalised",[2]; [18],0.32%
same,"p53-positive nuclei, normalised",[2]; [19],6.89%
same,"p53-positive nuclei, normalised",[2]; [20],3.25%
same,"p53-positive nuclei, normalised",[2]; [21],3.39%
same,"p53-positive nuclei, normalised",[2]; [22],6.32%
CCCCC[C@H](O)/C=C/[C@@H]1[C@@H](C/C=C\CCCC(=O)NCC)[C@@H](O)C[C@H]1O,"nuclei count, normalised",[1]; [23],106%
same,"nuclei count, normalised",[1]; [24],102%
same,"p53-positive nuclei, normalised",[2]; concentration not given here,0.015% (inactive)
same,"p53-positive nuclei, normalised",[2]; [25],-0.0692%
O=S(=O)(NO)c1ccccc1,"nuclei count, normalised",[1]; [23],71.3%
same,"nuclei count, normalised",[1]; [24],77%
same,"p53-positive nuclei, normalised",[2]; concentration not given here,0.0111% (inactive)
same,"p53-positive nuclei, normalised",[2]; [25],-0.0732%
O=C(/C=C/c1cccc(C(=O)NO)c1)NO,"nuclei count, normalised",[1]; [23],114%
same,"nuclei count, normalised",[1]; [24],107%
same,"p53-positive nuclei, normalised",[2]; concentration not given here,0.114% (inactive)
same,"p53-positive nuclei, normalised",[2]; [25],0.124%
O=C(C=Cc1cccc(S(=O)(=O)Nc2ccccc2)c1)NO,"nuclei count, normalised",[1]; [3],108%
same,"nuclei count, normalised",[1]; [4],107%
same,"nuclei count, normalised",[1]; [5],94.6%
same,"nuclei count, normalised",[1]; [6],58%
same,"nuclei count, normalised",[1]; [7],52.5%
same,"nuclei count, normalised",[1]; [8],101%
same,"nuclei count, normalised",[1]; [9],95.8%
same,"nuclei count, normalised",[1]; [10],77.3%
same,"nuclei count, normalised",[1]; [11],40.2%
same,"nuclei count, normalised",[1]; [12],30.4%
same,"p53-positive nuclei, normalised",[2]; [13],3.46% (inactive)
same,"p53-positive nuclei, normalised",[2]; [14],0.535% (inactive)
same,"p53-positive nuclei, normalised",[2]; [15],5.33% (inactive)
same,"p53-positive nuclei, normalised",[2]; [16],46% (active)
same,"p53-positive nuclei, normalised",[2]; [17],76% (active)
same,"p53-positive nuclei, normalised",[2]; [18],0.856%
same,"p53-positive nuclei, normalised",[2]; [19],1.2%
same,"p53-positive nuclei, normalised",[2]; [20],10.1%
same,"p53-positive nuclei, normalised",[2]; [21],51%
same,"p53-positive nuclei, normalised",[2]; [22],64.7%
CCCCCCCCc1cccc(NC(=O)C(N)COP(=O)(O)O)c1 (centres undefined),"nuclei count, normalised",[1]; [26],114%
same,"nuclei count, normalised",[1]; [27],118%
same,"nuclei count, normalised",[1]; [28],113%
same,"nuclei count, normalised",[1]; [7],108%
same,"nuclei count, normalised",[1]; [29],110%
same,"nuclei count, normalised",[1]; [30],108%
same,"nuclei count, normalised",[1]; [31],107%
same,"nuclei count, normalised",[1]; [12],101%
same,"p53-positive nuclei, normalised",[2]; [32],-0.108% (inactive)
same,"p53-positive nuclei, normalised",[2]; [33],0.0439% (inactive)
same,"p53-positive nuclei, normalised",[2]; [34],-0.101% (inactive)
same,"p53-positive nuclei, normalised",[2]; [17],-0.166% (inactive)
same,"p53-positive nuclei, normalised",[2]; [35],0.0125%
same,"p53-positive nuclei, normalised",[2]; [36],-0.0546%
same,"p53-positive nuclei, normalised",[2]; [37],-0.0401%
same,"p53-positive nuclei, normalised",[2]; [22],-0.218%
CCCCCCCCCCCCCCCCCCCC(=O)NCCO,"nuclei count, normalised",[1]; [23],110%
same,"nuclei count, normalised",[1]; [24],108%
same,"p53-positive nuclei, normalised",[2]; concentration not given here,-0.151% (inactive)
same,"p53-positive nuclei, normalised",[2]; [25],-0.0865%
CCCCCc1ccc(C=CC(=O)Nc2ccccc2C(=O)O)cc1,"nuclei count, normalised",[1]; [26],113%
same,"nuclei count, normalised",[1]; [27],109%
same,"nuclei count, normalised",[1]; [28],111%
same,"nuclei count, normalised",[1]; [7],109%
same,"nuclei count, normalised",[1]; [29],113%
same,"nuclei count, normalised",[1]; [30],110%
same,"nuclei count, normalised",[1]; [31],110%
same,"nuclei count, normalised",[1]; [12],106%
same,"p53-positive nuclei, normalised",[2]; [32],-0.18% (inactive)
same,"p53-positive nuclei, normalised",[2]; [33],-0.17% (inactive)
same,"p53-positive nuclei, normalised",[2]; [34],-0.244% (inactive)
same,"p53-positive nuclei, normalised",[2]; [17],-0.204% (inactive)
same,"p53-positive nuclei, normalised",[2]; [35],-0.087%
same,"p53-positive nuclei, normalised",[2]; [36],-0.151%
same,"p53-positive nuclei, normalised",[2]; [37],-0.151%
same,"p53-positive nuclei, normalised",[2]; [22],-0.0182%
CCCCc1nc2cc(C=CC(=O)NO)ccc2n1CCN(CC)CC,"nuclei count, normalised",[1]; [3],95.3%
same,"nuclei count, normalised",[1]; [4],95.2%
same,"nuclei count, normalised",[1]; [5],78.6%
same,"nuclei count, normalised",[1]; [6],52.6%
same,"nuclei count, normalised",[1]; [7],51%
same,"nuclei count, normalised",[1]; [8],90.2%
same,"nuclei count, normalised",[1]; [9],86.3%
same,"nuclei count, normalised",[1]; [10],62.7%
same,"nuclei count, normalised",[1]; [11],28.6%
same,"nuclei count, normalised",[1]; [12],28.2%
same,"p53-positive nuclei, normalised",[2]; [13],1.67% (inactive)
same,"p53-positive nuclei, normalised",[2]; [14],3.58% (inactive)
same,"p53-positive nuclei, normalised",[2]; [15],17.7% (inactive)
same,"p53-positive nuclei, normalised",[2]; [16],87.1% (active)
same,"p53-positive nuclei, normalised",[2]; [17],84.9% (active)
same,"p53-positive nuclei, normalised",[2]; [18],5.63%
same,"p53-positive nuclei, normalised",[2]; [19],7.57%
same,"p53-positive nuclei, normalised",[2]; [20],33.7%
same,"p53-positive nuclei, normalised",[2]; [21],71.3%
same,"p53-positive nuclei, normalised",[2]; [22],79.8%
